Marburg entry inh – qHTS for inhibitors of binding or entry into cells for Marburg Virus; Marburg virus pseudotyped entry inhibition, cell reporter; Potency, µM (series often up to 37.8 µM), inactives show top-dose activity change, negative = inhibition, most hits filed as inhibitors; 300,000 compounds, 1.8% hits; AID 540276, 2011; calls by dose curve; tested in HEK293 cells; further: potency means the concentration at half of the fitted maximal effect
Pf growth 96h – Primary qHTS for delayed death inhibitors of the malarial parasite plastid, 96 hour incubation | 320,000 compounds, 6.9% hits | P. falciparum luciferase reporter growth, 96 h | Potency, µM (top dose mostly 28.7 µM), for the others: at the top dose activity change, negative = inhibition, hits mostly inhibitors; further: potency means the concentration at half of the fitted maximal effect
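Two parasite generations (96 h, 37 C, 5% CO2) of compound exposure in infected erythrocytes (0.05% parasitemia, 2% hematocrit). Luciferase-reporter P. falciparum; decreased luminescence indicates inhibited growth, aimed at apicoplast-acting delayed death.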
Lassa entry inh – qHTS for Inhibitors of binding or entry into cells for Lassa Virus; Lassa virus pseudotype entry inhibition, cell reporter; Potency, µM (highest dose often 37.9 µM), for inactives: at the top dose activity change, negative = inhibition, most hits filed as inhibitors; 300,000 compounds, 1.2% hits; AID 540256, 2011; calls by dose curve; tested in HEK293 cells; further: potency means the concentration at half of the fitted maximal effect; nearly all actives have a fitted effect of over 50% in size
HCMV inh – qHTS Assay for inhibitors of the human cytomegalovirus (HCMV) | activity change, negative = inhibition, % at 57.5 µM | 410,000 compounds, 4.5% hits | HFF cells, HCMV-luciferase reporter, 72 h; stronger effect = lower value | AID 1259415, 2018; in the data active means activity change below about -60%; inconclusive means no clear call, values can overlap the other calls; inactive means above about -39%
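Screen run at 2 compound doses on HFFs infected with reporter HCMV, MOI 1 PFU/cell. Luciferase activity from cell lysates at 72 h post infection gave inhibition relative to buffer-only and Salinomycin wells.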
HCV inh – qHTS Assay for Inhibitors of Hepatitis C Virus (HCV); Huh7.5.1 HCVcc-Cre infection, luciferase reporter, 44 h; AID 651820, 2012; 340,000 compounds, 3.4% hits; Potency, µM (titrated, usually from 41.8 µM), for the others: top-dose activity change, negative = inhibition, hits mostly inhibitors; further: potency means the concentration at half of the fitted maximal effect
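Reporter virus HCVcc-Cre (~0.5 moi) infects cells exposed to compound; seeding density 1,000 cells/well with 4 h settling beforehand. Luminescence, 15 sec read, taken 44 h post-infection following a 15 min RT substrate incubation.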
Pf growth 48h – Primary qHTS for delayed death inhibitors of the malarial parasite plastid, 48 hour incubation | Potency, µM (top dose mostly 28.7 µM), inactives show at the highest dose activity change, negative = inhibition, most hits filed as inhibitors | 310,000 compounds, 5.9% hits | AID 504832, 2011 | P. falciparum luciferase growth in erythrocytes, 48 h; further: potency means the concentration at half of the fitted maximal effect
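Read-out is firefly luciferase luminescence from an integrated reporter in P. falciparum, so falling signal marks reduced parasite growth. Infected erythrocytes were at 2% hematocrit and 0.1% parasitemia (final) in Albumax-supplemented RPMI 1640.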
* = called active by the depositor; ? = inconclusive; / = no result shown; [ ] = dose if it differs, or a comment. Most compounds without a hit are left out; they make up all but 14% or so of the library. Unless noted, the call rests on the fitted dose curve; in most records, active means well fitted inhibition curve with a large enough effect; inconclusive means small, poorly fitted or top-dose-only effect, or another doubt; inactive means no such curve, though single readings can be large or run the other way. On the % scale 0 is the no-effect control and ±100 the full control effect.

SMILES	Marburg entry inh	Pf growth 96h	Lassa entry inh	HCMV inh	HCV inh	Pf growth 48h
COc1ccc(CCNC(=O)CN2C(=O)COc3ccccc32)cc1OC	/	/	?	-16.0	/	/
CC/C(=C\C=C\[C@@H]1C=C[C@@H]2CCC[C@H]2[C@@H]1C(=O)c1ccc[nH]1)[C@@H]1O[C@@H]([C@@H](C)C(=O)O)CC[C@@H]1C	?	?	?	/	?	2.62µM*
O=C(C1=C(O)C(=O)N(CC2CCCO2)C1c1ccccc1F)c1ccco1 (stereo not drawn)	-1.7%[46.1 µM]	209.6%	-0.2%	-18.3	3.3%	16.0%
COc1ccc(NS(=O)(=O)c2cccc(C(=O)NNC(=O)c3ccccc3O)c2)cc1	-22.5%[46.1 µM]	4.4%	?	-94.4*	?	?
COc1ccc(NC(=O)CN2C(=O)CC(c3ccco3)Sc3ccccc32)cc1OC (stereo not drawn)	8.5%[46.1 µM]	/	/	-26.7	/	/
COc1ccc(NC(=O)COc2ccccc2C(=O)NCC(c2ccccc2)N(C)C)cc1Cl (stereo not drawn)	?	13.1µM*	11.2µM*	5.5	?	?
COc1ccc(OCCNC(=O)c2ccccc2OCC(=O)Nc2ccc(NC(C)=O)cc2)cc1	7.08µM*	-19.6%	?	-30.6	?	-2.2%
C=CCn1c(SCC(=O)Nc2ccc(F)cc2)nc2ccccc2c1=O	/	5.22µM*	/	-23.0	-19.7%	?
Cc1ccccc1OCCn1c(C)nc2ccccc21	?	-29.3%	-16.6%[46.1 µM]	-15.3	5.62µM*	?
COc1cc(Br)c(C2CC(=O)Nc3cc(OC)c(OC)c(OC)c32)cc1OC (stereo not drawn)	-1.2%[46.1 µM]	/	2.9%[46.1 µM]	16.9	/	/
O=C(Cc1ccc(F)cc1)NCCc1csc2nc(-c3ccccc3F)nn12	/	/	-11.3%[46.1 µM]	3.8	/	/
CCOc1cc(/C=C/C(=O)O)ccc1OCCO	2.2%	-9.7%	11.2%	-31.0	9.5%	16.5%
CC(=O)c1ccc(S(=O)(=O)N2CCN(C(=O)c3ccc(-n4nc(C)c(Cl)c4C)cc3)CC2)cc1	/	13.1µM*	/	-90.1*	6.31µM*	?
Cc1noc(C)c1S(=O)(=O)N(C)C[C@H]1Oc2ccc(NS(=O)(=O)c3cn(C)cn3)cc2C(=O)N([C@H](C)CO)C[C@@H]1C	/	/	/	-5.3	3.55µM*	/
OCCCc1nc2n(n1)C(c1ccccc1)C=C(c1ccc(F)cc1)N2 (stereo not drawn)	7.2%	-13.3%	-0.5%	-37.4	11.2µM*	?
CCOc1ccccc1NS(=O)(=O)c1ccc2c(c1)oc(=O)n2C	2.5%[46.1 µM]	/	-1.9%[46.1 µM]	-15.2	/	/
C=CCN1CCCC1CNC(=O)c1cc2[nH]nnc2cc1OC (stereo not drawn)	/	0.0%	/	-68.1*	5.1%	?
COc1cc(OC)cc(C(=O)NNC(=O)c2ccc(S(=O)(=O)N3CC(C)OC(C)C3)cc2)c1 (stereo not drawn)	/	?	/	124.5	5.5%	9.0%
c1ccc(Nc2nc(N3CCCCC3)nc(N3CCCCC3)n2)cc1	?	9.28µM*	-26.2%	16.4	-0.3%	/
O=C(Cc1cccs1)Nc1ccc(C(=O)O)cc1	?	/	5.3%	-77.0*	9.7%	-8.6%
CCN(C(=O)Cc1c(C(=O)O)[nH]c2ccccc12)c1cc(OC)ccc1OC	-20.1%	7.38µM*	12.0%	49.4	14.9%	?
COc1ccc(/C=C/C(=O)OCC(=O)N2c3ccccc3CC2C)cc1 (stereo not drawn)	/	/	/	-1.5	/	/
CCOc1ccc(S(=O)(=O)N2CCN(C(=O)c3ccc(Cl)c(S(=O)(=O)N4CCOCC4)c3)CC2)cc1	/	/	/	-60.3*	7.4%	/
Cc1cc(-c2ccc(S(=O)(=O)Nc3cccc(C)c3C)s2)on1	/	/	?	-16.1	/	/
O=C(NCC(c1cccnc1)N1CCc2ccccc21)c1cccc(Br)c1 (stereo not drawn)	/	/	?	-39.2	/	/
SMILES	Marburg entry inh	Pf growth 96h	Lassa entry inh	HCMV inh	HCV inh	Pf growth 48h
OCC1(CCc2ccccc2)CCN(Cc2ccc(OC(F)F)cc2)CC1	?	13.1µM*	-38.9%[46.1 µM]	20.9	-29.8%	-28.1%
O=C1/C(=C/c2ccc(C(=O)O)cc2)CCC/C1=C\c1ccc(C(=O)O)cc1	-12.3%	1.47µM*	5.1%	-16.0	7.0%	2.08µM*
Cc1cc(C)n(-c2ccc(C(=O)N3CCN(S(=O)(=O)c4ccc(Cl)cc4)CC3)cc2)n1	/	2.62µM*	/	-10.6	1.3%	10.4µM*
CCC1CCCCN1C(=S)NCc1ccccc1 (stereo not drawn)	?	-2.9%	-3.3%	39.1	6.1%	5.6%
N#Cc1cccc(-c2cn(S(=O)(=O)c3ccc(Cl)cc3)nc2N)c1	-21.6%[46.1 µM]	14.1%	-23.6%	?	?	?
COc1ccccc1CNC(=O)COC(=O)/C=C/c1cccs1	-37.9%	-11.1%	1.4%	-25.6	4.3%	-13.6%
NS(=O)(=O)c1ccc(CCNC(=O)c2ccc3nc4ccc(Cl)cc4c(=O)n3c2)cc1	/	6.2%	/	-30.6	?	11.7µM*
COc1cccc(NC(=O)CN(C)C(=O)C23CC4CC(CC(Cl)(C4)C2)C3)c1	/	?	/	-22.1	-14.3%	?
Cc1cccc(C)c1N1C(=O)c2ccccc2NC(=O)C1C(=O)Nc1ccc(N2CCOCC2)cc1 (stereo not drawn)	/	/	/	7.5	/	/
COc1ccc(NS(=O)(=O)c2ccc(C)c(NC(=O)CNC(=O)c3ccco3)c2)cc1	11.2%	84.0%	-1.1%	-33.8	4.9%	-5.2%
O=C(NNC(=O)C1CC1)c1cc(=O)[nH]c2ccccc12	?	/	25.9%	12.7	17.1%	/
O=C1Nc2ccccc2C12Nc1ccccc1-c1nc3ccccc3n12 (stereo not drawn)	-6.0%	/	-1.7%	0.0	?	0.738µM*
O=C(Cn1cccn1)N1CCCC(N2CCN(c3ccccc3F)CC2)C1 (stereo not drawn)	1.3%[46.1 µM]	3.7µM*	11.7%	?	18.5%	26.6%
COc1ccc(COC(=O)C2CCN(S(=O)(=O)c3ccc(OC)c(OC)c3)CC2)cc1	/	?	/	18.5	-13.1%	?
COC[C@@H](O)[C@H]1OCc2cccc(OC)c2[C@H]1C=Cc1ccccc1	8.0%[14.2 µM]	/	/	/	/	/
O=S1(=O)CCS(=O)(=O)C1c1ccccc1	?	/	?	-16.3	24.2%	/
CCOC(=O)C/C(=N\Nc1ncnc2ccccc12)c1ccccc1	?	136.5%	-9.9%[46.1 µM]	19.6	?	34.7%
CCC1CCCCN1CCCNC(=O)CSc1nc2nc(C)c(Cc3ccc(C)cc3)c(C)n2n1 (stereo not drawn)	11.2µM*	30.3%	?	-33.3	?	?
CCOc1c(CNCCSc2nnnn2C)cccc1OC	-25.3%[46.1 µM]	/	22.2%[46.1 µM]	7.6	/	/
COc1ccc(N2C(N)=NC(N)=NC23CCCC3)cc1	?	102.0%	9.8%	-39.0	11.5%	0.928µM*
Cc1cc2c(s1)c(C=O)c(C(=O)NCc1ccccc1F)n2C	/	-21.3%	/	/	/	?
Cc1ccc(C(=O)N2CCN(c3ncccn3)CC2)cc1	/	18.3%	/	-5.3	5.1%	13.0%
CCOC(=O)c1sc2nc(C)c([N+](=O)[O-])c(COC)c2c1N	/	-8.8%	/	44.4	1.7%	10.4µM*
Cc1cc(NCc2ccc3c(c2)OCO3)n2nc(C)nc2n1	/	0.37µM*	/	9.1	9.7%	-4.2%

Source: PubChem
